Results: PubChem BioAssay (NCI)
This is part of a sample that, as a whole, favours compounds with a hit. Of some 83,000 tested, about 20% had one in any assay.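 Negative percent growth values reflect cell death: -40 means 40% of the cells present at the start died, and -100 means all died.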 Values without a mark were called inactive. The source made the active and inactive calls. The calls were made as follows: active = growth percent below 10; inactive = the rest.

Columns and labels:
Assay in all cases: NCI-60 one-dose screen, 48 h (100 = growth as untreated, 0 = no growth, -100 = all killed)
Settings in all cases: 10 µM unless noted
[1] = test system: HCT-15 colon
[2] = test system: HT29 colon
[3] = test system: SNB-75 CNS
[4] = test system: SNB-19 CNS
[5] = test system: U251 CNS
[6] = test system: PC-3 prostate
[7] = test system: SK-MEL-5 melanoma
[8] = test system: UACC-62 melanoma
[9] = test system: LOX IMVI melanoma
[10] = test system: SK-MEL-28 melanoma
[11] = test system: SK-MEL-2 melanoma
[12] = test system: EKVX NSCLC
[13] = test system: SN12C renal
[14] = test system: UO-31 renal
[15] = test system: TK-10 renal
[16] = test system: ACHN renal
[17] = test system: A498 renal
[18] = test system: CCRF-CEM leukemia
[19] = test system: MOLT-4 leukemia
[20] = test system: CAKI-1 renal

Compound | growth [1] | growth [2] | growth [3] | growth [4] [%] | growth [5] | growth [6] | growth [7] | growth [8] | growth [9] | growth [10] [%] | growth [11] [%] | growth [12] [%] | growth [13] [%] | growth [14] [%] | growth [15] [%] | growth [16] [%] | growth [17] | growth [18] | growth [19] | growth [20] [%]
C=CCn1c(SCC(=O)Nc2ccc(C(=O)/C=C/c3cc(OC)c(OC)c(OC)c3)cc2)nnc1-c1c[nH]c2ccccc12 | -20.3% (active) | -57.2% (active) | 91.2% | 21.7 | 8.96% (active) | 40.6% | 25.2% | 36.7% | -65.1% (active) | 41.7 | 101 | 73.7 | 34.1 | 43.5 | 144 | 52.2 | 44% | 5.4% (active) | 2.78% (active) | –
CC/C(=C/c1c(O)cccc1OC)c1ccc2c(OC)cccc2[o+]1 | 92.2% | 110% | 98.8% | 99.4 | 99.5% | 95.3% | 104% | 90.6% | 95% | 97.3 | 107 | 97.9 | 96.9 | 93.5 | 121 | 99.2 | 102% | 102% | 104% | –
O=C(CSc1nnc(-c2ccc3nc(-c4ccccc4)[nH]c3c2)o1)Nc1ccc(C(=O)/C=C/c2ccccc2)cc1 | 110% | 108% | 113% | 99.9 | 98.2% | 106% | 98.3% | 97.1% | 97.3% | 103 | 103 | 106 | 98 | 87.4 | 110 | – | 95.9% | 107% | 93.2% | 103
COc1ccc(-n2c(/C=C3\C(=O)Nc4ccccc43)ccc2CO)cc1 | 89.7% | 105% | 101% | 90 | 95.1% | 96.4% | 94.5% | 83.3% | 94.6% | 101 | 104 | 94.7 | 104 | 74.1 | 105 | – | 107% | – | 90.2% | 84.6
O=C(CSc1nc2ccccc2c(=O)n1-c1ccccc1)Nc1ccc(-c2nc3ccc([N+](=O)[O-])cc3[nH]2)cc1 | 61.3% | 79.3% | 82.5% | 81.8 | 87.6% | 69.7% | 91.4% | 51.9% | 37.8% | 82.6 | 89.5 | 93.5 | 72.4 | 76.9 | 127 | – | 77.8% | 22.1% | 20.4% | 78.2
CCCCCc1ccc(S(=O)(=O)Nc2cccc(-c3csc(NC(=O)CN4CCN(CCO)CC4)n3)c2)cc1 | 51.3% | 35.6% | 88% | 82.6 | 55.4% | 64.1% | 51.7% | 90% | -45.9% (active) | 79.4 | 99.7 | 81.4 | 86.6 | 79.9 | 113 | – | 81% | – | 58.8% | 76.2
CCCCCCCn1cc2c(N[C@H](C)c3ccccc3)ncnc2n1 | 91.5% | 113% | 92.2% | 94.3 | 102% | 92.6% | 109% | 80.6% | 99.2% | 108 | 123 | 88.2 | 99.2 | 78.3 | 126 | – | 87.6% | 99.6% | 102% | 88.2
CC(=O)c1ccc(Nc2nc(SCC(C)C)nc(-c3ccccc3)c2C#N)cc1 | 95.3% | 106% | 93.3% | 38.5 | 32.4% | 104% | 99.7% | 75.3% | 86.9% | 101 | 76.7 | 88.6 | 95.9 | 111 | 98.4 | – | 107% | 102% | 102% | 69.6
COc1ccc(N2CCN(C3=C(Cl)C(=O)C(C)=C(C)C3=O)CC2)cc1 | 110% | 120% | 107% | 99.1 | 100% | 92.3% | 97.6% | 88.5% | 91.4% | 118 | 106 | 116 | 99.3 | 91.4 | 123 | – | 108% | 26.1% | 53.7% | 91.9
CNC(=O)c1cc(-n2ccc3cc(NC(=O)Nc4ccc(N5CCOCC5)c(C(F)(F)F)c4)ccc32)ccn1 | 30.2% | 19.6% | 17.1% | 74.2 | 42% | 4.72% (active) | 4.69% (active) | 13.4% | 13.3% | 62.9 | 68.8 | 65.4 | 55.3 | 35.2 | 61.3 | – | 70.7% | – | 13.8% | 41.3
CC(=O)Nc1cccc(Nc2nc(N[C@@H](C)c3ccccc3)c3ccccc3n2)c1 | 10.4% | 4.28% (active) | -19.3% (active) | 20.6 | 14.3% | 21.3% | -5.52% (active) | 28.6% | -70.2% (active) | 42.3 | 38.2 | 24 | 33.4 | 19.2 | 54.1 | – | -33.5% (active) | – | -17% (active) | 18.5
NC(N)=Nc1ccc(Oc2cccc(NC(N)=Nc3ccc(I)cc3F)c2)cn1 | 87.4% | 31.8% | 77.5% | 26.3 | 46.1% | 28.1% | 48.8% | 63% | 12.8% | 71.9 | 86.8 | 63 | 39.4 | 83.8 | 71.3 | 94.9 | 49% | 43.2% | 42.8% | –
CCO/C=N/C1=C(C#N)C(c2ccc(Cl)cc2)c2sc3c(C)cccc3c2O1 (stereo not given) | 12.5% | 4.77% (active) | -5.08% (active) | 18.4 | 20.7% | 12% | 30.7% | 9.19% (active) | 22.1% | 60.5 | 42.6 | 45.9 | 26.2 | 30.3 | 62.2 | – | -5.08% (active) | 16.2% | 18.8% | 39.5
COc1ccc(NC2=C(Cl)C(=O)c3nc(C)ccc3C2=O)cc1OC | 82.3% | 110% | 111% | 94.6 | 106% | 70.6% | 86.6% | 71.8% | -3.09% (active) | 102 | 100 | 50.8 | 90.5 | 100 | 149 | 95 | 82.6% | – | 69.8% | –
COc1cc(Cn2cc3c(c2)-c2onc(CN4CCCC4)c2CC3)cc(OC)c1OC | 94.7% | 105% | 104% | 90.6 | 96.8% | 92.5% | 79.8% | 81.2% | 97.6% | 95.2 | 101 | 75.9 | 96.7 | 78.1 | – | 97.5 | 94.4% | 89% | 91.8% | 91.7
